# Source: PubChem
# An excerpt weighted towards active compounds, which were near 19% of everything screened.
# ELG1 repair inh = qHTS screen for small molecules that inhibit ELG1-dependent DNA repair in human embryonic kidney (HEK293T) cells expressing luciferase-tagged ELG1; HEK293T ELG1-luciferase reporter, luminescence, 16 h; DNA damage induced by 5-fluorouridine; Potency, µM (doses to about 46.1 µM), without a hit: top-dose activity change, negative = inhibition, actives largely listed as inhibitors; 330,000 compounds, 2.3% hits; note: potency is the fitted concentration of half-maximal effect; nearly all actives have a fitted effect of over 55% in size
#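 Cells (2,000 per well) received 5-fluorouridine plus test compound or DMSO and were incubated 16 hr at 37 °C, 5% CO2. Luciferase activity was read by luminescence 30 min after ONE-Glo addition; signal suppression marked inhibition of damage-induced ELG1 function.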
# HT1080 IDH1KD tx = qHTS for induction of synthetic lethality in tumor cells producing 2HG: qHTS for the HT-1080-IDH1KD cell line | HT-1080 IDH1 knockdown viability, ATP luminescence, 48 h | 360,000 compounds, 2% hits | Potency, µM (top dose mostly 46.1 µM), inactives show at the top dose activity, negative = toxicity, hits mostly cytotoxic;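 note: potency is the fitted concentration of half-maximal effect; 0% = DMSO wells and -100% = cell-free medium wells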
#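 HT-1080-IDH1KD cells (IDH1 knocked down), 750/well in RPMI with 5% FBS, treated with compound 48 h at 37 degrees C. Viability by CellTiter-Glo luminescence, normalised to DMSO and no-cell wells; concentration-response curves classed.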
# HT1080-NT tox = qHTS for induction of synthetic lethality in tumor cells producing 2HG: qHTS for the HT-1080-NT fibrosarcoma cell line | 360,000 compounds, 1.6% hits | HT-1080-NT fibrosarcoma viability, CellTiter-Glo ATP luminescence, 48 h | AID 686970, 2013 | Potency, µM (highest dose often 46.1 µM), for inactives: at the highest dose activity, negative = less viability, hits mostly cytotoxic;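 note: NT is the 2HG producing partner of a matched IDH1 knockdown line; potency is the fitted concentration of half-maximal effect; 0% = DMSO-treated cells and -100% = media-only wells without cells; nearly all actives have a fitted effect of over 55% in size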
#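 Toxicity toward the 2HG-producing NT line was scored as %Activity, normalised to DMSO and no-cell wells, from CellTiter-Glo luminescence after 48 hours' treatment.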
# IL1B secr inh = qHTS for Inhibitors of Inflammasome Signaling: IL-1-beta AlphaLISA Primary Screen; 360,000 compounds, 4.7% hits; activity change, % at 57.5 µM; THP-1 LPS/ATP IL-1B secretion, AlphaLISA, 16 h; stronger effect = lower value; in the data active = activity change below about -50%; inconclusive = mostly about -30% to -49%
#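 THP-1 cells pretreated 1 hr with compounds (up to 57.5 uM final), then stimulated with LPS (250 ng/mL final) plus ATP (1.25 mM final); secreted IL-1B measured by AlphaLISA after 16 hr, decreased signal indicating inhibition.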
# TDP1 cell noCPT = qHTS for Inhibitors of human tyrosyl-DNA phosphodiesterase 1 (TDP1): qHTS in cells in absence of CPT | 420,000 compounds, 15% hits | AID 686978, 2013 | DT40 Tdp1-/- hTDP1 cells, no CPT, ATP luminescence, 48 h | Potency, µM (highest dose often 46.2 µM), inactives show top-dose activity change, negative = growth inhibition, hits mostly inhibitors; note: potency is the fitted concentration of half-maximal effect; nearly all actives have a fitted effect of over 55% in size
#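 A cellular qHTS used chicken DT40 cells lacking endogenous Tdp1 but carrying stably transfected human TDP1. Compounds were applied without camptothecin, and cell growth kinetics were judged by ATP-dependent luminescence after ≥48 hr.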
# DT40 TDP1 CPT = qHTS for Inhibitors of human tyrosyl-DNA phosphodiesterase 1 (TDP1): qHTS in cells in presence of CPT. chicken DT40 Tdp1-/-;hTDP1 cells + 20 nM CPT, ATP luminescence, 48 h. Potency, µM (titrated, usually from 46.2 µM), without a hit: top-dose activity change, negative = growth inhibition, hits mostly inhibitors. 420,000 compounds, 12% hits. AID 686979, 2013; note: potency is the fitted concentration of half-maximal effect; nearly all actives have a fitted effect of over 55% in size
#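 Chicken DT40 Tdp1-/- cells stably complemented with human TDP1 were seeded at 400 cells/well in medium containing 20 nM camptothecin, exposed to pin-transferred compounds, and grown at 37 °C for at least 48 hr. Viability was read as ATP luminescence.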
# * hit, by the source's call; ? = inconclusive; · = no result given; [ ] = another dose, or the depositor's remark. Unless noted, calls come from the whole dose curve; as a rule, active = well fitted curve in the direction sought with a large enough effect; inconclusive = small, poorly fitted or top-dose-only effect, or another doubt; inactive = no such curve, though single readings can be large; an effect the other way counts as inactive or inconclusive. Unless noted, % is set by controls: 0 for no effect and ±100 for the full control effect.
SMILES,ELG1 repair inh,HT1080 IDH1KD tx,HT1080-NT tox,IL1B secr inh,TDP1 cell noCPT,DT40 TDP1 CPT
CCn1c(=N)c(C(=O)NC2CCCCC2)cc2c(=O)n3cc(C)ccc3nc21,·,·,·,·,4%,6%
COc1cc(-c2noc(CCCC(=O)NC3CCCCC3)n2)cc(OC)c1OC,5.2µM*,15%,2%,5,-15%,-4%
CC1C(=O)N(Cc2cn(CCC3OCCCO3)nn2)CCS(=O)(=O)N1Cc1ccc(-c2ccc(Cl)c(Cl)c2)cc1 (stereo not given),·,21µM*,?,-20,3.7µM*,4.1µM*
Cc1ccc(C2=Nc3ccccc3N(CC(=O)NCc3ccc(F)cc3)C(=O)C2)cc1C,·,·,·,·,23µM*,15µM*
COc1ccccc1N(C)S(=O)(=O)c1ccc(C(=O)OCC(=O)Nc2cc(C)on2)cc1,-11%,9%,4%,12,2%,1%
Cc1ccc2c(c1)C1CN(C)CCC1N2S(=O)(=O)c1cccc(C(F)(F)F)c1 (stereo not given),17%,-9%,-22%,-20,?,?
Cc1ccc(-n2ncc(Br)c(Br)c2=O)cc1,?,5.2µM*,4.6µM*,-99*,3.7µM*,4.1µM*
Cc1cc2nc(N3CCCN(Cc4cccn4-c4ncccn4)CC3)nc(C)c2cc1C,·,·,·,·,16µM*,-14%[9.04 µM]
CC1CC1C(=O)Nc1nc(-c2ccccc2)cs1 (stereo not given),?,-4%,5%,9,5.8µM*,5.2µM*
Cc1cn([C@H]2C[C@H](O)[C@@H](/C=C/C(=O)NCCc3cccs3)O2)c(=O)[nH]c1=O,·,24%,20%,25,6%,3%
CCOc1ccccc1N1CCN(S(=O)(=O)c2ccc(Cl)s2)CC1,10%,-2%[9.24 µM],-2%,-22,?,?
COc1ccc(/C=N/Nc2nc(Nc3ccccc3)nc(N3CCCCC3)n2)cc1OC,5.8µM*,-13%,-15%,-16,21µM*,?
C=C(C1=CCN(S(=O)C(C)(C)C)[C@@H]1CCO)c1ccccc1 (stereo not given in full),·,-5%,-1%,-1,23µM*,7.3µM*
CC(C)(C)c1csc(NC(=O)Cc2cccs2)n1,-13%,-12%,-12%,-1,4%,-9%
Cc1nc(NC(=O)C(C)(C)C)sc1C(=O)Cn1cc(-c2ccc(C(C)(C)C)cc2)nn1,·,5%,2%,21,?,?
CCOC(=O)c1c(CN2CCCCC2)n(C)c2cc(Br)c(O)cc12,?,-6%,0%,11,9.2µM*,2.3µM*
CCCCC1(Br)C(=O)N(c2ccccc2)N(c2ccccc2)C1=O,19%,-10%,-7%,-1,16µM*,?
Cc1ccc(OCC(=O)Nc2cccc(-c3nnc(-c4ccccc4)o3)c2)cc1,?,18%,0%,-4,16µM*,16µM*
CCCCN1C(=O)N(C)C2C1N(C)C(=O)N2CCCC (stereo not given),-4%,9%,4%,4,-14%,2%
CC(Nc1ccc(-c2nc(-c3ccccn3)no2)cc1[N+](=O)[O-])c1ccccc1 (stereo not given),·,·,·,·,-21%,-26%
CCNC(=O)C1(C)CCCN(Cc2cccc(Oc3ccccc3)c2)C1 (stereo not given),·,-4%,9%,6,21µM*,18µM*
N=c1n(CCCOc2ccccc2Cl)c2ccccc2n1CC(N)=O,?,?,?,-102*,21µM*,18µM*
O=C(NNC(=S)NC(=O)c1cccs1)c1cccnc1,-23%,-5%,-17%,15,?,?
CC(C)(C)c1ccc(C(=O)Nc2cc(-c3ccccc3)nn2-c2ccccc2)cc1,·,·,·,·,?,-25%
CN(Cc1ccccc1)C(=O)[C@@H]1CCCN1C(=O)[C@@H]1CCCN1C(=O)c1ccccc1,·,19%,3%,-5,-17%,-16%
SMILES,ELG1 repair inh,HT1080 IDH1KD tx,HT1080-NT tox,IL1B secr inh,TDP1 cell noCPT,DT40 TDP1 CPT
CC(=O)Nc1cc(C(=O)N2CCc3ccccc3C2)ccc1Sc1ccc(Cl)cc1,-10%,-19%,-12%,-11,?,?
COC(=O)c1ccccc1NC(=S)NC(=O)COc1ccccc1Cl,-2%,0%,-7%,0,-6%,3%
Cc1ccc2c(CC(=O)Nc3c(C(=O)c4ccc(C)c(F)c4)oc4ccccc34)coc2c1,·,·,·,·,?,-9%
O=C(CSc1nccn1Cc1ccccc1)Nc1ccc2c(c1)OCO2,·,·,·,·,-1%,?
O=C(NCc1ccc(F)cc1)c1cc(C2CCCN(C(=O)C3CCCCC3)C2)on1 (stereo not given),·,5%,14%,-16,?,26µM*
CCN(CCC(=O)Nc1ccc(Br)c(C)c1)Cc1ccccc1,-1%,?,15µM*,?,29µM*,?
CSc1nc2nc(Cl)c(Cl)nc2[nH]1,·,-29%,-3%,22,?,?
COc1ccc(NC(=O)COC(=O)C2CCN(S(=O)(=O)c3ccccc3)CC2)cc1Cl,12%,1%,8%,6,1%,0%
COc1ccc(S(=O)(=O)Nc2cccc(S(=O)(=O)N3CCCCCC3)c2)cc1,-8%,-3%,-5%,11,?,-6%
CCC1(c2ccc(F)cc2)NC(=O)N(CC(=O)NCc2ccccc2Cl)C1=O (stereo not given),-3%,0%,16%,-4,?,-25%
CC(C)N1CC2(CC(c3ccccc3C(F)(F)F)=NO2)CN1C(=O)c1ccc(C(C)(C)C)cc1 (stereo not given),·,-13%,-7%,44,21µM*,16µM*
CC1(c2ccc3c(c2)OCCO3)NC(=O)N(CC(=O)Nc2ccccc2SCC#N)C1=O (stereo not given),?,11%,6%[9.24 µM],31,13%,12%
S=C(NC1CCCC1)N1CCN(c2cccc(Cl)c2)CC1,?,-5%,-1%,6,?,?
COc1cc(C2C=C(c3cccs3)Nc3ncnn32)cc(OC)c1OC (stereo not given),?,?,?,-4,0.65µM*,0.82µM*
